Measured values published in PubChem BioAssay.
Values without a mark were called inactive. No rule for the calls is given here.

molecular target: Pantothenate synthetase (Mycobacterium tuberculosis (strain ATCC 25618 / H37Rv)) (UniProt P9WIL5); assay: Coupled enzyme confirmation of inhibitors against recombinant Mtb PanC (AID 375); conditions: coupled enzyme assay; at 10 µM, stronger effect = higher value;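 also: 0% = full reaction with vehicle and 100% = no enzyme background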
Sequence (P9WIL5 whole entry, looked up): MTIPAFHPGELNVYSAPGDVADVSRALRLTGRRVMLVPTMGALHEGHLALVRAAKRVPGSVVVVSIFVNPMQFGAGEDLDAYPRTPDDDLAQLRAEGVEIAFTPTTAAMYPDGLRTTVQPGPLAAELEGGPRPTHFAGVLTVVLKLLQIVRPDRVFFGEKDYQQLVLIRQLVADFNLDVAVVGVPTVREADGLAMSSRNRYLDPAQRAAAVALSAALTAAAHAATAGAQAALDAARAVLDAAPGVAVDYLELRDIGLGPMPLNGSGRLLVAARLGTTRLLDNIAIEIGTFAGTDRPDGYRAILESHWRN

| SMILES | inhibition [%] |
| --- | --- |
| CCOc1ccc(C2CC(=O)NC3=C2C(=O)CCC3)cc1Cl (centres undefined) | 0 |
| CCOc1ccc(NC(=O)CN2CCN(CC(=O)Nc3ccc(F)c(F)c3)CC2)cc1 | 0 |
| CC(NCCc1ccc(O)cc1)C(O)c1ccc(O)cc1 (centres undefined) | 0 |
| c1ccc(-c2nc3cnccn3c2Nc2ccc3c(c2)OCCO3)cc1 | 0 |
| CC(=O)Nc1nnc(S(N)(=O)=O)s1 | 0 |
| c1ccc(OCCOc2ncnc3sccc23)cc1 | 0 |
| c1ccc(-c2n[nH]c3ccccc23)cc1 | 0 |
| Cc1ccc2nc(NC(=O)C3CCCN(S(=O)(=O)c4cnc[nH]4)C3)sc2c1 (centres undefined) | 1 |
| COC(=O)CS(=O)(=O)c1nnc([C@H](Cc2ccccc2)NC(=O)OC(C)(C)C)o1 | 1 |
| CNC(=O)c1ccsc1NC(=O)c1ccccc1 | 4 |
| c1ccc(CNc2c3c(nc4ncnn24)CCCC3)nc1 | 0 |
| CCCOc1cccc(C2/C(=C(/O)c3ccccc3)C(=O)C(=O)N2CCN(C)C)c1 (centres undefined) | 0 |
| Cc1ccc2cc(C#N)c(NCCCNC(=O)C3CCCO3)nc2c1 (centres undefined) | 0 |
| COCCCNC(=O)Cn1cc2c(n1)CCC(C)C2 (centres undefined) | 3 |
| CCN(CC)c1ccc(NC(=O)c2[nH]c(C)c(C(C)=O)c2C)c(C)c1 | 0 |
| CCCOc1ccc(N2C(=O)C3ON(c4ccccc4)C(c4ccc(O)c(OC)c4)C3C2=O)cc1 (centres undefined) | 1 |
| Cc1ccc(-c2csc3ncn(-n4c(C)ccc4C)c(=O)c23)o1 | 0 |
| COC(=O)c1[nH]c2c(c1C)C(=O)CC(c1cccs1)C2 (centres undefined) | 3 |
| O=c1c2ccccc2nc(-c2cccc(Cl)c2)n1O | 4 |
| Cc1c2cnn(CC(=O)N3CCN(c4ncccn4)CC3)c(=O)c2c(C)n1Cc1ccc(F)cc1 | 0 |

| SMILES | inhibition [%] |
| --- | --- |
| C=CCc1ccccc1OCCCCN1CCCC1 | 0 |
| CC(C)Oc1ccc2c(=O)c(-c3ccccc3)coc2c1 | 4 |
| COc1ccc(CN2CC(C(=O)NCc3ccccn3)CC2=O)cc1 (centres undefined) | 5 |
| COc1ccc(OC)c(NC(=O)CSc2nnc(Cc3cccn3C)n2-c2ccc(F)cc2)c1 | 0 |
| Cn1c(=O)c2c(nc(NCCCO)n2Cc2cccc(Br)c2)n(C)c1=O | 3 |
| CCOCCCN(Cc1cc2cc(C)cc(C)c2[nH]c1=O)C(=O)N(CC)CC | 0 |
| CCOc1ccc2oc(-c3ccccc3)c(C(=O)N3CCN(CCO)CC3)c2c1 | 0 |
| CC(=N\O)/C(CN(C)C)=N/O | 0 |
| CCCCCOc1ccc(C2NC(=O)NC2=O)cc1 (centres undefined) | 0 |
| CCN1CCN(c2nc(C)nc3c2sc(=S)n3C)CC1 | 0 |
| CN(C)CCCNC(=O)CCC1CCCCC1 | 6 |
| COc1cc(CNc2ccc(N3CCOCC3)c(C(=O)O)c2)ccc1OCC(N)=O | 1 |
| NC(=O)c1c(NC(=O)Cc2cccs2)sc2c1CCC2 | 0 |
| C=CCn1c(COc2ccccc2F)nnc1SCC(=O)N1CC(=O)Nc2ccccc21 | 1 |
| CCOC(=O)C1CCCN(C(=O)c2ccc(CS(=O)(=O)c3ccc(Br)cc3)o2)C1 (centres undefined) | 4 |
| CCOc1ccccc1C1CC(=O)NC(SCC)=C1C#N (centres undefined) | 0 |
| CCn1c(NCc2ccc(N(C)C)cc2)nc2ccccc21 | 0 |
| CC1(C)Cc2c(sc3c2C2=NCCN2C=N3)CS1 | 3 |
| Cc1cc(C)n2c(SCC(=O)Nc3cc(C)on3)nnc2n1 | 17 |
